Measured values taken from ChEMBL document CHEMBL3433997, “St. Jude Leishmania screening dataset” (2016).

Each molecule was assayed against Solute carrier family 2, facilitated glucose transporter member 1 (Homo sapiens) (UniProt P11166) (assay: ST_JUDE_LEISH: Cytotoxicity at 2uM final concentration against transgenic Leishmania Mexicana promastigotes LmGLUT1 that are glucose transport deficient and complemented with the human glucose transporter GLUT1. Activity is measured by DNA content using SYBR green in vitro).
Type: functional

Sequence of Solute carrier family 2, facilitated glucose transporter member 1 (Homo sapiens) (P11166 whole entry): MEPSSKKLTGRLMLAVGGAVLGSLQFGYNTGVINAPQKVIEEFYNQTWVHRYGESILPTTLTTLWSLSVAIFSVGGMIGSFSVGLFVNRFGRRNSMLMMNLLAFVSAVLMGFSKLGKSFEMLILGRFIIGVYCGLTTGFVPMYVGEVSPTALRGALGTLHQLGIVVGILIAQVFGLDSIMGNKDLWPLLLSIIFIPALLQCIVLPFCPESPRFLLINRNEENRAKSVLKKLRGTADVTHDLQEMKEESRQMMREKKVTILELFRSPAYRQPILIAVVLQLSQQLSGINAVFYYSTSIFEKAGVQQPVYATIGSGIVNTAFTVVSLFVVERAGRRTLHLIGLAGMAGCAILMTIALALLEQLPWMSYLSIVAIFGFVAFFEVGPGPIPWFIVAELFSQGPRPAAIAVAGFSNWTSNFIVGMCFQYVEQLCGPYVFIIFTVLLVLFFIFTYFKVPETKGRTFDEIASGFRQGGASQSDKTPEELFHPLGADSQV

| SMILES | inhibition [%] |
| --- | --- |
| CCc1nc(N)nc(N)c1-c1ccc(F)cc1 | 6.27 |
| Clc1ccc(OCc2ccccc2)c(-c2nc(-c3nc4ncc(Br)cc4[nH]3)cs2)c1 | 4.08 |
| O=c1cc(NCCCNCc2cccc(OC(F)(F)C(F)F)c2)[nH]c2ccccc12 | 6.11 |
| CCOc1ccccc1CNc1nccc(NCc2ccc(Cl)cc2Cl)n1 | 31.3 |
| COC(=O)c1cccc(CNCc2ccc(-c3ccc(-c4nc5cc(F)ccc5[nH]4)s3)cc2)c1 | 2.57 |
| NC(=O)c1ccc(NC(=O)CN(Cc2ccc(Cl)cc2)S(=O)(=O)c2ccccc2)cc1 | 7.52 |
| Cn1ccnc1S(=O)(=O)CCNCc1ccc(-c2ccc3ncnc(Nc4ccc(OCc5cccc(F)c5)c(Cl)c4)c3c2)o1 | 3.08 |
| c1ccc(Oc2ccc(Nc3ccnc4cc(-c5cccc(CN6CCOCC6)c5)ccc34)cc2)cc1 | -0.77 |
| CCc1c(C(=O)NC2CCC(N3CCC(c4ccccc4OC)CC3)CC2)[nH]c2ccc(OC)cc12 (stereo not given) | 1.56 |
| CC(=O)Nc1ccc(-c2nc3ccc(-c4nc5ccc(NC(C)=O)cc5[nH]4)cc3[nH]2)cc1 | 5.99 |
| CCN(CC)CCN(Cc1ccc(-c2ccc(C(F)(F)F)cc2)cc1)C(=O)Cn1c(CCc2ccc(F)c(F)c2F)nc(=O)c2cccnc21 | 0.59 |
| Cc1cc(N)c2cc(NC(=O)c3cccc(C(=O)Nc4ccc5nc(C)cc(N)c5c4)c3)ccc2n1 | -0.38 |
| CN1CCN(c2cc(-c3cccc(C(F)(F)F)c3)nc(-c3ccncc3)n2)CC1 | 2.69 |
| Cc1c(CNCCCNc2cc(=O)c3ccccc3[nH]2)sc(/C=N/O)c1Br | 5.48 |
| CCN(CC)CCCNCc1ccc(-c2ccc(C(F)(F)F)cc2)cc1 | 5.63 |
| CN(C)CCCNc1nccc(N(C)c2ccc(NC(=O)Nc3cc(C(F)(F)F)ccc3F)cc2)n1 | 1.93 |
| Cc1cc(N/N=C/c2cccc([N+](=O)[O-])c2)c2ccccc2n1 | 1.39 |
| N#Cc1cc(N(CCCOc2cccc(OC(F)(F)F)c2)Cc2ccccc2C(F)(F)F)ccc1C(F)(F)F | -0.77 |
| O=C(Nc1cccc(CN2CCCN(Cc3ccsc3)CC2)c1)c1ccc(-c2ccccc2)cc1 | 2.55 |
| CCOc1ccc(C2CCN(CCN3CCC(NC(=O)c4ccc(-c5ccc(C(F)(F)F)cc5)cc4)CC3)CC2)c(OCC2CC2)c1 | 3.99 |

| SMILES | inhibition [%] |
| --- | --- |
| Cc1nn(-c2ccccc2)nc1C(=O)N(Cc1ccc(-c2ccc(CNCCc3ccc(S(C)(=O)=O)cc3)cn2)cc1)C1CC1 | 3.23 |
| CCn1c(SCC(=O)Nc2cc(C(F)(F)F)ccc2Cl)nc2ccccc2c1=O | 1.69 |
| CCCCc1cc(Cc2cnc(N)nc2N)cc(OC)c1OC | 3.17 |
| CCCCNC(=O)[C@@H](NC(=O)c1ccc(O)c(-c2ccc(Cl)c(Cl)c2)c1)C(C)C | 4.49 |
| O=C(Nc1nc2ccc(Cl)cc2s1)c1csnn1 | -1.77 |
| CCCCNCCOc1ccc(-c2nc(-c3ccccc3)c(-c3ccccc3)[nH]2)cc1 | 1.09 |
| Cc1nc(C)c(-c2ccc(S(=O)(=O)c3ccc(Cl)cc3)cc2)c(O)c1Br | 4.93 |
| O=C(NCC1CCC(C(=O)NC2CCCc3ccccc32)CC1)c1ccc(O)c(-c2ccc(Cl)c(Cl)c2)c1 (stereo not given) | 3.42 |
| COc1cc(Cc2cnc(N)nc2N)cc(OCc2cccc(C(=O)O)c2)c1OC | -0.05 |
| O=S(=O)(Nc1cc2c(cc1OCCCN1CCCCC1)CCNCC2)c1ccc(-c2ccc(Cl)cc2)cc1 | 1.29 |
| CC1(C)C(N(O)C(=O)Nc2ccc(Cl)c(Cl)c2)N(c2ccc(Cl)c(Cl)c2)C(=O)N1CCc1ccccc1 (stereo not given) | -0.14 |
| COc1ccc(-c2cc(C(=O)Nc3ccc4[nH]c(-c5ccccc5)nc4c3)[nH]n2)cc1 | 13.1 |
| Cc1cc(NCCC(=O)Nc2ccccc2)nc(NCCc2ccccc2)n1 | 3.62 |
| O=C(Nc1ccc(-c2ccccc2)cc1)Nc1ccc2c(c1)CCNCC2 | -2.5 |
| Cc1cccc(CC2CC(=O)N(c3ccc([N+](=O)[O-])cc3)C2=O)c1 (stereo not given) | 7.63 |
| CN1CCN(c2ccc(Nc3c(C(N)=O)cnc4cc(-c5ccoc5)ccc34)cc2)CC1 | 15.1 |
| CN1CCN(Cc2cc3cc(NC(=O)/C=C/c4ccc(Cl)cc4)ccc3s2)CC1 | 4.5 |
| CCCC(=O)Nc1ccc(OCCCN(Cc2ccccc2F)c2ccc(C#N)c(C(F)(F)F)c2)cc1 | 1.79 |
| CCc1c(CCNCCCCCCNCCc2ccccc2)ccc(OC)c1OC | 4.61 |
| COc1ccc(Nc2ncc3c(-c4cccc(NC(=O)Cc5cccnc5)c4)c[nH]c3n2)cc1OC | -2.6 |
